PubChem BioAssay (Tox21)
Results filed as inconclusive are left out. Activity calls are given as the source filed them. Unless noted, calls follow the shape of the full dose curve.

Key:
[1] = Nuclear factor erythroid 2-related factor 2/antioxidant responsive element (Nrf2/ARE) small molecule agonists: qHTS cell viability counter screen in human keratinocytes (AID 1919968; active = well fitted curve in the direction sought with a large enough effect in the repeat runs; an effect the other way counts as inactive or inconclusive; also: nearly all actives have a fitted effect of over 55% in size)
Procedure, shortened: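 Seed 1,500 KeratinoSens cells per well, then incubate 5 h at 37 C/5% CO2. Add compounds in DMSO and incubate 23 h. Add CellTiter-Fluor, wait 1 h and read fluorescence.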

[2] = target: Gonadotropin-releasing hormone receptor (Homo sapiens) (UniProt P30968); experiment: Human gonadotropin-releasing hormone receptor (GnRHR) small molecule agonists, calcium flux assay in GnRHR-HEK293 cells (AID 1920063); also: nearly all actives have a fitted effect of over 35% in size; also: potency is read from the fitted curve at half-maximal effect
Procedure, shortened: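 Cells: HEK293 stably expressing human GnRHR. Steps: overnight (18 h) culture, 1 h calcium dye loading at 37 C, compound addition, kinetic fluorescence read at 480/540 nm. Each compound tested at 15 concentrations in triplicate.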

[3] = target: KiSS-1 receptor (Homo sapiens) (UniProt Q969F8); experiment: Human kisspeptin (KISS1R) small molecule agonists, calcium flux assay in KISS1R-HEK293 cells (AID 1920064; active = well fitted curve in the direction sought with a large enough effect in the repeat runs; an effect the other way counts as inactive or inconclusive)
Procedure, shortened: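 Cells plated and incubated 18 h; dye added, 1 h at 37 C; compounds in DMSO pinned in; signal read at 480/540 nm every second for 3 min. Each compound tested at 15 concentrations in triplicate.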

[4] = G protein-coupled receptor (GPCR) small molecule agonists, calcium flux assay: HEK293 wild type cell line counter screen (AID 1920065)
Procedure, shortened: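 Counter-screen of the Tox21 10K library for non-specific calcium release: dye-loaded cells received compounds in DMSO and were monitored by kinetic fluorescence (480/540 nm, 3 min). Fifteen concentrations, run in triplicate.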

[5] = p53 small molecule agonists, cell-based qHTS assay with human liver microsomes (AID 1963577);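 also: p53 response element beta-lactamase reporter cells with liver microsomes plus NADPH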
Procedure, shortened: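 With metabolic activation: human liver microsomes (0.5 mg/mL final) plus NADPH (0.5 mg/mL final) added alongside compounds to p53RE-bla cells; 16 h 37 C exposure; beta-lactamase read by LiveBLAzer fluorescence.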

[6] = p53 small molecule agonists, cell-based qHTS assay with rat liver microsomes (AID 1963578)
Procedure, shortened: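 Metabolic activation by rat liver microsomes and NADPH, each 0.5 mg/mL final, added right after compounds to p53RE-bla reporter cells (4,000/well, plated 5 h earlier). 16 h at 37 C, then LiveBLAzer substrate for 2 h at room temperature in the dark; fluorescence read-out.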

[7] = p53 small molecule agonists, cell-based qHTS assay with human liver microsomes: qHTS cell viability counter screen (AID 1963579); also: nearly all actives have a fitted effect of over 45% in size
Procedure, shortened: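 Metabolic activation used human liver microsomes and NADPH, both 0.5 mg/mL final, over 16 hours at 37 C on p53RE-bla cells (4,000/well). Cytotoxicity measured by CellTiter-Glo luminescence, 30 min at room temperature.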

[8] = p53 small molecule agonists, cell-based qHTS assay with rat liver microsomes: qHTS cell viability counter screen (AID 1963580); also: nearly all actives have a fitted effect of over 45% in size
Procedure, shortened: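 p53RE-bla HCT-116 cells were exposed 16 h at 37 C to compounds with rat liver microsomes (0.5 mg/mL) and NADPH (0.5 mg/mL). Viability was measured in the same wells as ATP content by CellTiter-Glo luminescence.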

[9] = p53 small molecule agonists, cell-based qHTS assay: qHTS cell viability counter screen (AID 1963581); also: nearly all actives have a fitted effect of over 45% in size
Procedure, shortened: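 Cells: HCT-116 with p53 response element-driven beta-lactamase. Treatment: 16 h, 37 C, compounds in DMSO. Read: CellTiter-Glo luminescence after 30 min RT.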

[10] = p53 small molecule agonists, cell-based qHTS assay (AID 1963582; active = well fitted activation curve with a large enough effect in the signal ratio in the repeat runs, not every such curve was filed as active; the % refers to the signal ratio)
Procedure, shortened: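 Quantitative HTS in p53RE-bla cells: after a 5 h settling period, compounds delivered in DMSO were left on cells for 16 h at 37 C, and reporter induction was measured as fluorescence following 2 h substrate loading.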

[11] = cAMP Responsive Elements (CRE) small molecule agonists, cell-based qHTS assay (AID 1963590)
Procedure, shortened: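 Agonist mode qHTS in CRE-bla HEK 293T cells: compounds dosed from DMSO for 3 h at 37 C/5% CO2, followed by LiveBLAzer B/G FRET substrate for 2 h at room temperature.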

[12] = cAMP Responsive Elements (CRE) small molecule antagonists, cell-based qHTS assay (AID 1963591; active = well fitted inhibition curve with a large enough effect in the signal ratio in the repeat runs, not every such curve was filed as active; the % refers to the signal ratio)
Procedure, shortened: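 Antagonist mode: test compounds are co-incubated with the adenylyl cyclase activator NKH477 (0.25 uM final) on CRE-bla HEK293T cells for 3 h at 37 °C, followed by LiveBLAzer substrate loading.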

[13] = target: Beta-2 adrenergic receptor (Homo sapiens) (UniProt P07550); experiment: Adrenergic beta2 receptor (ADRB2) small molecule antagonists, cell-based qHTS assay (AID 1963592); also: series mostly up to about 92 µM; nearly all actives have a fitted effect of over 50% in size
Procedure, shortened: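 Cells (CHO, stable ADRB2 overexpression) incubated 18-20hr at 37C; compounds added from DMSO; agonist mix (1nM isoproterenol, 100uM IBMX, 25uM Ro-20-1724) added; 0.5hr RT; d2-cAMP and anti-cAMP-cryptate added; 1hr RT; 665/615 nm read.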

[14] = target: D(2) dopamine receptor (Homo sapiens) (UniProt P14416); experiment: Dopamine D2 receptor (DRD2) small molecule agonists, cell-based qHTS assay (AID 1963594); also: nearly all actives have a fitted effect of over 35% in size
Procedure, shortened: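 HEK293 cells stably expressing human DRD2, pre-treated with PDE inhibitor Ro20-1724 (0.1 mM final) and compound 10 min at room temperature, then stimulated with NKH477 (200nM […]) for 30 min. cAMP read by HTRF (665/620 nm).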

[15] = target: D(2) dopamine receptor (Homo sapiens) (UniProt P14416); experiment: Dopamine D2 receptor (DRD2) small molecule antagonists, cell-based qHTS assay (AID 1963595; active = well fitted inhibition curve with a large enough effect in the signal ratio in the repeat runs, with a control signal flat; the % refers to the signal ratio)
Procedure, shortened: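 DRD2-HEK293; 0.1 mM Ro20-1724; cpd 10 min RT; NKH477 200 nM + quinpirole 12 nM, 30 min RT; HTRF cAMP (cAMP-d2/anti-cAMP cryptate), 665/620 nm ratio after 1 h.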

[16] = target: 5-hydroxytryptamine receptor 2A (Homo sapiens) (UniProt P28223); experiment: 5-hydroxytryptamine receptor 2A (HTR2A) small molecule antagonists, cell-based qHTS assay (AID 1963586); also: nearly all actives have a fitted effect of over 45% in size
Procedure, shortened: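 Antagonist-mode intracellular calcium assay: DOI (4 nM) added after 5 min compound pre-incubation at room temperature to dye-loaded HTR2A-CHO cells. Fluorescence followed for 3 min, sampled every second.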

[17] = target: 5-hydroxytryptamine receptor 2A (Homo sapiens) (UniProt P28223); experiment: 5-hydroxytryptamine receptor 2A (HTR2A) small molecule agonists, cell-based qHTS assay (AID 1963587); also: nearly all actives have a fitted effect of over 30% in size; also: potency is read from the fitted curve at half-maximal effect
Procedure, shortened: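 CHO cells stably expressing human HTR2A, plated 18 h, loaded with calcium dye 1 h at 37 C. Agonist mode: compounds added and intracellular calcium fluorescence recorded kinetically for 2 min at 1 sec intervals.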

[18] = target: Muscarinic acetylcholine receptor M1 (Homo sapiens) (UniProt P11229); experiment: Cholinergic receptor muscarinic 1 (CHRM1) small molecule agonists, cell-based qHTS assay (AID 1963589); also: nearly all actives have a fitted effect of over 35% in size
Procedure, shortened: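 Agonist-mode qHTS in CHO cells stably carrying human muscarinic M1. Intracellular calcium is tracked by fluorescence every second after compound transfer; each compound runs at 15 concentrations in three independent runs.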

[19] = target: Muscarinic acetylcholine receptor M1 (Homo sapiens) (UniProt P11229); experiment: Cholinergic receptor muscarinic 1 (CHRM1) small molecule antagonists, cell-based qHTS assay (AID 1963588); also: nearly all actives have a fitted effect of over 40% in size
Procedure, shortened: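 CHRM1-CHO calcium-flux assay, antagonist mode. Cells were seeded 18 h, dye-loaded 1 h at 37 C and given compound for 5 min at RT, then acetylcholine was added at 50nM. FDSS fluorescence was read 3 min; 15 concentrations, three runs.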

[20] = target: Beta-2 adrenergic receptor (Homo sapiens) (UniProt P07550); experiment: Adrenergic beta2 receptor (ADRB2) small molecule agonists, cell-based qHTS assay (AID 1963593);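 also: CHO cells stably overexpressing human ADRB2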
Procedure, shortened: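 CHO cells stably over-expressing ADRB2 were plated overnight at 37C, then dosed with compounds plus a stimulation mix containing 100uM IBMX and 25uM Ro-20-1724 for 0.5hr at room temperature. cAMP was measured by HTRF competition, 1hr.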

Measured: Potency

Sequence of 5-hydroxytryptamine receptor 2A (Homo sapiens) (P28223 whole entry, looked up): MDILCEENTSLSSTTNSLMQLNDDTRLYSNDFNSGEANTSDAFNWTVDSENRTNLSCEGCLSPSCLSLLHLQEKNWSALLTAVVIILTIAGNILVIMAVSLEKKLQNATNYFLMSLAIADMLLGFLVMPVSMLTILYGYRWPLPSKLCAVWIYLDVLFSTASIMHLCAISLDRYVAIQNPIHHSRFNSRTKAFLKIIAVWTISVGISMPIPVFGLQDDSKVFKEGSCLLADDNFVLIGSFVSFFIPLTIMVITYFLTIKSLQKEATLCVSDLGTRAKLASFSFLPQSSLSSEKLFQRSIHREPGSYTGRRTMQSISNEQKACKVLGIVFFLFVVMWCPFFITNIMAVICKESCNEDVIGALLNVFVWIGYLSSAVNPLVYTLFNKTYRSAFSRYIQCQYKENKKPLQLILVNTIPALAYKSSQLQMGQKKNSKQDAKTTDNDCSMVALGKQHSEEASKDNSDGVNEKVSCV
Sequence of D(2) dopamine receptor (Homo sapiens) (P14416 whole entry, looked up): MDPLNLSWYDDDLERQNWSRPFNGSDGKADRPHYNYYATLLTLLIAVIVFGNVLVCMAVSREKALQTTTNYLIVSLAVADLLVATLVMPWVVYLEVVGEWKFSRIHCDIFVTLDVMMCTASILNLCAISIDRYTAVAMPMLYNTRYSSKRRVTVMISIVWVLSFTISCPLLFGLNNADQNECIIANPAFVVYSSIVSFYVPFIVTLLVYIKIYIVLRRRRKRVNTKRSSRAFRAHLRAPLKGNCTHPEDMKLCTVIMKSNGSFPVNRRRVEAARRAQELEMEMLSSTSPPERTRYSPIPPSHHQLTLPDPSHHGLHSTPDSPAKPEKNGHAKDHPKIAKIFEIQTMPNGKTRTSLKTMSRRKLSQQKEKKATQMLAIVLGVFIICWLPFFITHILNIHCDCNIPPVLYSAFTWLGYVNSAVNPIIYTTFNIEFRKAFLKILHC
Sequence of Gonadotropin-releasing hormone receptor (Homo sapiens) (P30968 whole entry, looked up): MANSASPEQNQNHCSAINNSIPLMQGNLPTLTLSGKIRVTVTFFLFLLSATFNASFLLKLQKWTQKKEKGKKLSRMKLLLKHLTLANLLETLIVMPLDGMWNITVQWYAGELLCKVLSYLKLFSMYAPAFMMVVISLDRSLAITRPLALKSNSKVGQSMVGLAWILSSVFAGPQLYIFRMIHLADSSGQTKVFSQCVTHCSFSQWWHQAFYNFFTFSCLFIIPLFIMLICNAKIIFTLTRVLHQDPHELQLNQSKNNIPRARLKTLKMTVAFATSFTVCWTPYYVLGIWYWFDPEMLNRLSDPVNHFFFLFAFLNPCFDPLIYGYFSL
Sequence of Muscarinic acetylcholine receptor M1 (Homo sapiens) (P11229 whole entry, looked up): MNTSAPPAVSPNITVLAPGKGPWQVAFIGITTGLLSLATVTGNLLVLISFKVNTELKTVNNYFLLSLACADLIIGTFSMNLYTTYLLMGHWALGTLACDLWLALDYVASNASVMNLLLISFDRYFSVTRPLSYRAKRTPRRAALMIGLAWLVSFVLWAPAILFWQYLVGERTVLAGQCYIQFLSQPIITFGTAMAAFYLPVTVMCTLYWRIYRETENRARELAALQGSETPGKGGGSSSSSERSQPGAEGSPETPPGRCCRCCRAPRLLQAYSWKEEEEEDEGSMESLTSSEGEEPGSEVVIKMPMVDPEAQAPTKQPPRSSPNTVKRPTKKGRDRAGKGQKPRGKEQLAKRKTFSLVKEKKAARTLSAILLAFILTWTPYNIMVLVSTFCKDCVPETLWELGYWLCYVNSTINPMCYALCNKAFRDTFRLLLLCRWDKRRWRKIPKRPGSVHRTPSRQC
Sequence of KiSS-1 receptor (Homo sapiens) (Q969F8 whole entry, looked up): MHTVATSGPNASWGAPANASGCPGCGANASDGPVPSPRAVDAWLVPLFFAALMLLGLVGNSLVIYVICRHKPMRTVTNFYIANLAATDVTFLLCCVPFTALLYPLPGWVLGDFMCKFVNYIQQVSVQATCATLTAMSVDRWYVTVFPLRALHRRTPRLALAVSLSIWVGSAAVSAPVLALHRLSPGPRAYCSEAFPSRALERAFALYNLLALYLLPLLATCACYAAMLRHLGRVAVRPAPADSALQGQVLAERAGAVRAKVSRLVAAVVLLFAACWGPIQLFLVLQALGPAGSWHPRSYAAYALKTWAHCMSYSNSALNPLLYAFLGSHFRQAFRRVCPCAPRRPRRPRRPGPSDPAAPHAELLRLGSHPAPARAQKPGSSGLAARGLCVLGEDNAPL
Sequence of Beta-2 adrenergic receptor (Homo sapiens) (P07550 whole entry, looked up): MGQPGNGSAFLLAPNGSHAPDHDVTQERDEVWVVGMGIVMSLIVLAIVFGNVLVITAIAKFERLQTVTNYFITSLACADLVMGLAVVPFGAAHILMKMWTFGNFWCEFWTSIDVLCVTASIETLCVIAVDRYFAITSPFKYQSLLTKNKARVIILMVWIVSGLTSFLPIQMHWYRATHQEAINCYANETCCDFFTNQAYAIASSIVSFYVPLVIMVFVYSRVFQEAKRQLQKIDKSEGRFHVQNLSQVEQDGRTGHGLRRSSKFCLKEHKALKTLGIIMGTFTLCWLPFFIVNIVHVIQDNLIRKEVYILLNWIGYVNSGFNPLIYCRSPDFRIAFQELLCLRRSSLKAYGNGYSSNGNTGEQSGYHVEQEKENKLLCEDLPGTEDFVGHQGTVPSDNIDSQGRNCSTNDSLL

COc1cc2c3cc1Oc1cc(ccc1O)C[C@@H]1c4c(cc(OC)c(O)c4Oc4ccc(cc4)C[C@@H]3N(C)CC2)CC[N+]1(C)C
not listed: [16] | [17] | [18] | [19] | [20]
inactive: all other assays above

COc1ccccc1Oc1c(NS(=O)(=O)c2ccc(C(C)(C)C)cc2)nc(-c2ncccn2)nc1OCCO
not listed: [10] | [11] | [19] | [20]
inactive: all other assays above

COC(=O)N/N=C/c1c[n+]([O-])c2ccccc2[n+]1[O-]
active: [2] 19 µM | [17] 15.1 µM
not listed: [16]
inactive: all other assays above

OC[C@@H](O)[C@@H](O)CO
not listed: [11] | [16] | [20]
inactive: all other assays above
